The source of these data is PubChem BioAssay AID1495 (Sanford-Burnham Center for Chemical Genomics, 2009).

Each structure is given as a SMILES string. Entries with a potency or affinity are not part of this list. The source made the active and inactive calls.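 Rule for the calls: active = calorimetric dissociation constant under 10 µM against either the substrate-binding domain or full-length DnaK; inactive = the rest.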

The target in this test is Chaperone protein DnaK (Escherichia coli) (UniProt C3TRK2). Nature of the test: E. coli DnaK binders, calorimetric Kd – biophysical, isothermal titration calorimetry, beta-domain, full-length DnaK, orthogonal assay for DnaK modulator project, SAR follow-up (AID 1495). To be noted: purified DnaK, isothermal titration calorimetry binding. On the technique in general: Isothermal titration calorimetry measures the heat released or taken up as one component is titrated into another.
On to `Cc1ccc(C(=O)NCc2ccc(F)cc2)o1`, for which the outcome was inactive.

For `O=C(NCc1ccccc1F)c1cccs1`, the compound was classed as inactive.

With `Cc1ccc(C(=O)NCc2ccc(Cl)cc2)o1`, the result was inactive.

On to `O=C(Nc1ncc2ccccc2n1)c1cccs1`, for which the compound was classed as active.

Take `Cc1ccc(CNC(=O)c2ccc([N+](=O)[O-])o2)cc1`: the compound was classed as inactive.
